Assay results published in PubChem BioAssay (NCI).
The panel holds about 79,000 compounds, 15% with a hit somewhere; the sample as a whole holds those more often. The source made the active and inactive calls. Rule as the data show it: active = growth inhibition above about 70%; inactive = the rest.

Tests used:
[1] = NCI Yeast Anticancer Drug Screen. Data for the rad52 strain (AID 147);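 also: 0% = growth of vehicle-treated control cultures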; conditions: S. cerevisiae rad52 mutant growth inhibition, stronger effect = higher value
Procedure, shortened: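 Compounds are applied to a genetically defined yeast strain lacking normal DNA damage repair, and inhibition of growth is expressed relative to cultures given vehicle only.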

[2] = NCI Yeast Anticancer Drug Screen. Data for the wt1 strain (AID 149);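 also: 0% = growth of vehicle-treated wt1 cultures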; conditions: S. cerevisiae wt1 strain (SPY 50644) growth inhibition, stronger effect = higher value
Procedure, shortened: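 Growth inhibition read against vehicle controls after compound exposure of the wt1 yeast strain.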

[3] = NCI Yeast Anticancer Drug Screen. Data for the rad50EPP+ strain (AID 151);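 also: 0% = growth of vehicle-treated control cultures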; conditions: S. cerevisiae rad50 mutant strain, stronger effect = higher value
Procedure, shortened: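 Compounds were applied to the rad50EPP+ yeast strain, which bears a defined DNA repair alteration, and growth inhibition was determined relative to vehicle-treated cultures.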

[4] = NCI Yeast Anticancer Drug Screen. Data for the rad50 strain (AID 155);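 also: 0% = growth of vehicle-only cultures of the same strain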; conditions: S. cerevisiae rad50 strain growth inhibition, stronger effect = higher value
Procedure, shortened: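 Readout: growth inhibition relative to vehicle-treated cultures. Compound exposure was carried out in a genetically defined yeast strain deficient in DNA damage repair.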

[5] = NCI Yeast Anticancer Drug Screen. Data for the mec2-1 strain (AID 157); conditions: S. cerevisiae mec2-1 strain, stronger effect = higher value
Procedure, shortened: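 Strain: mec2-1 (DNA repair/cell cycle alteration). Compound exposure, then growth measured; inhibition expressed relative to vehicle.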

[6] = NCI Yeast Anticancer Drug Screen. Data for the rad14 strain (AID 159);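 also: 0% = growth of vehicle-treated control cultures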; conditions: S. cerevisiae rad14 strain growth inhibition, stronger effect = higher value
Procedure, shortened: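 Growth inhibition vs vehicle controls; genetically altered yeast strain (DNA damage repair defect) treated with test compounds.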

[7] = NCI Yeast Anticancer Drug Screen. Data for the sgs1 mgt1 strain (AID 161);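 also: 0% = growth of cultures given vehicle only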; conditions: S. cerevisiae sgs1 mgt1 strain, stronger effect = higher value
Procedure, shortened: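 Genetically altered yeast, compound exposure, growth inhibition relative to vehicle.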

[8] = NCI Yeast Anticancer Drug Screen. Data for the CLN2oe strain (AID 163);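 also: 0% = growth of vehicle-only control cultures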; conditions: S. cerevisiae CLN2oe strain, stronger effect = higher value
Procedure, shortened: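 Growth of a genetically modified yeast strain is measured after compound exposure and compared with cultures given vehicle alone.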

[9] = NCI Yeast Anticancer Drug Screen. Data for the bub3 strain (AID 167); conditions: S. cerevisiae bub3 mutant strain, stronger effect = higher value
Procedure, shortened: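 Readout: yeast growth inhibition, expressed relative to vehicle-only wells. The test organism is a mutant strain from a panel with lesions in DNA repair or checkpoint genes.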

[10] = NCI Yeast Anticancer Drug Screen. Data for the wt2 strain (AID 169);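 also: 0% = growth of vehicle-treated yeast cultures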; conditions: S. cerevisiae wt2 strain growth inhibition, stronger effect = higher value
Procedure, shortened: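 This strain belongs to a panel of yeast strains with defined genetic alterations in DNA damage repair or cell cycle control. Compounds are applied, and growth inhibition is measured against vehicle-treated cultures.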

[11] = NCI Yeast Anticancer Drug Screen. Data for the mlh1 strain (AID 171);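 also: 0% = growth of vehicle-treated control cultures of the same strain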; conditions: S. cerevisiae mlh1 strain growth inhibition, stronger effect = higher value
Procedure, shortened: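 Growth of the mutant yeast strain after compound exposure, expressed as inhibition relative to vehicle-only controls.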

[12] = NCI Yeast Anticancer Drug Screen. Data for the sgs1 strain (AID 173);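 also: 0% = growth of vehicle-only control cultures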; conditions: S. cerevisiae sgs1 mutant, stronger effect = higher value
Procedure, shortened: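 Growth of a yeast strain bearing a defined genetic alteration is measured after compound treatment. Inhibition is expressed relative to vehicle-only controls.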

[13] = NCI Yeast Anticancer Drug Screen. Data for the mlh1 rad18 strain (AID 175); conditions: S. cerevisiae mlh1 rad18 strain growth inhibition, stronger effect = higher value
Procedure, shortened: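 Read-out is yeast growth inhibition, calculated against vehicle-only controls. The compound was applied to a strain engineered with DNA damage repair alterations.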

[14] = NCI Yeast Anticancer Drug Screen. Data for the rad18 strain (AID 177); conditions: S. cerevisiae rad18 mutant growth inhibition, stronger effect = higher value
Procedure, shortened: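 Growth of the mutant yeast strain after compound exposure, normalised to vehicle-only cultures.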

[15] = NCI Yeast Anticancer Drug Screen. Data for the cln2 rad14 strain (AID 165);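 also: 0% = growth equal to vehicle treated cultures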; conditions: S. cerevisiae cln2 rad14 strain, stronger effect = higher value
Procedure, shortened: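 Compounds are applied to the cln2 rad14 yeast strain, and growth is then compared with that of vehicle-treated cultures to give inhibition.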

[16] = at 5.0 µM (retest, dose inferred, filed as 0.5)
[17] = at 50.0 µM (retest, dose inferred, filed as 5.0)

Measured: growth inhibition

Cc1nc2c(ncn2CCO)c(=O)[nH]1
active: [9]; [17] 76% | [13]; [17] 91%
inactive: [1]; at 1.2 µM -3% | [1]; at 3.7 µM -8% | [1]; at 11.0 µM -7% | [1]; at 33.0 µM -12% | [1]; at 100.0 µM -14% | [2]; at 1.2 µM -36% | [2]; at 3.7 µM -22% | [2]; at 11.0 µM -38% | [2]; at 33.0 µM -42% | [2]; at 100.0 µM -41% | [3]; at 1.2 µM -11% | [3]; at 3.7 µM 10% | [3]; at 11.0 µM 5% | [3]; at 33.0 µM 3% | [3]; at 100.0 µM 1% | [4]; at 1.2 µM -29% | [4]; at 3.7 µM -34% | [4]; [16] 29% | [4]; at 11.0 µM -32% | [4]; at 33.0 µM -33% | [4]; [17] 39% | [4]; at 50.0 µM 7.95% | [4]; at 100.0 µM -24% | [5]; at 1.2 µM 15% | [5]; at 3.7 µM -2% | [5]; [16] 13% | [5]; at 11.0 µM -3% | [5]; at 33.0 µM -3% | [5]; [17] 47% | [5]; at 50.0 µM -20.6% | [5]; at 100.0 µM -13% | [6]; at 1.2 µM -3% | [6]; at 3.7 µM 6% | [6]; at 11.0 µM 11% | [6]; at 33.0 µM -5% | [6]; at 100.0 µM -2% | [7]; [16] 29% | [7]; at 50.0 µM 2.1% | [8]; at 1.2 µM 0% | [8]; at 3.7 µM -7% | [8]; at 11.0 µM -2% | [8]; at 33.0 µM -6% | [8]; at 100.0 µM -4% | [9]; at 1.2 µM -10% | [9]; at 3.7 µM -7% | [9]; [16] 21% | [9]; at 11.0 µM -17% | [9]; at 33.0 µM -13% | [9]; at 50.0 µM 0.5% | [9]; at 100.0 µM -28% | [10]; at 1.2 µM -15% | [10]; at 3.7 µM -30% | [10]; at 11.0 µM -31% | [10]; at 33.0 µM -37% | [10]; at 100.0 µM -38% | [11]; at 1.2 µM -16% | [11]; at 3.7 µM -11% | [11]; at 11.0 µM -14% | [11]; at 33.0 µM -18% | [11]; at 100.0 µM -5% | [12]; at 1.2 µM 2% | [12]; at 3.7 µM 8% | [12]; at 11.0 µM 9% | [12]; at 33.0 µM 5% | [12]; at 100.0 µM -2% | [13]; [16] 45% | [13]; at 50.0 µM -40.7% | [14]; at 1.2 µM -38% | [14]; at 3.7 µM -32% | [14]; at 11.0 µM -9% | [14]; at 33.0 µM -35% | [14]; at 100.0 µM -36%

Cc1c2cc[n+](CCN3CCCCC3)cc2c(C)c2c1[nH]c1ccc(O)cc12
active: [1]; at 11.0 µM 81% | [1]; at 33.0 µM 93% | [1]; at 100.0 µM 98% | [3]; at 33.0 µM 89% | [3]; at 100.0 µM 96% | [4]; at 11.0 µM 74% | [4]; at 33.0 µM 91% | [4]; [17] 97% | [4]; at 50.0 µM 97.8% | [4]; at 100.0 µM 98% | [5]; at 100.0 µM 98% | [6]; at 100.0 µM 93% | [7]; at 50.0 µM 89.2% | [8]; at 100.0 µM 72% | [9]; at 50.0 µM 90.5% | [9]; at 100.0 µM 97% | [11]; at 100.0 µM 97%
inactive: [1]; at 1.2 µM 19% | [1]; at 3.7 µM 44% | [2]; at 1.2 µM 2% | [2]; at 3.7 µM 2% | [2]; at 11.0 µM 5% | [2]; at 33.0 µM 6% | [2]; at 100.0 µM 29% | [3]; at 1.2 µM 4% | [3]; at 3.7 µM 16% | [3]; at 11.0 µM 62% | [4]; at 1.2 µM 17% | [4]; at 3.7 µM 47% | [4]; [16] 36% | [5]; at 1.2 µM -2% | [5]; at 3.7 µM 3% | [5]; [16] 25% | [5]; at 11.0 µM 5% | [5]; at 33.0 µM 15% | [5]; [17] 4% | [5]; at 50.0 µM 57.5% | [6]; at 1.2 µM 1% | [6]; at 3.7 µM 12% | [6]; at 11.0 µM 1% | [6]; at 33.0 µM 14% | [7]; [16] 2% | [7]; [17] 38% | [8]; at 1.2 µM -3% | [8]; at 3.7 µM -3% | [8]; at 11.0 µM -3% | [8]; at 33.0 µM 4% | [15]; [16] 5% | [15]; [17] 6% | [15]; at 50.0 µM 30.1% | [9]; at 1.2 µM -20% | [9]; at 3.7 µM 5% | [9]; [16] 16% | [9]; at 11.0 µM -4% | [9]; at 33.0 µM -5% | [9]; [17] 28% | [11]; at 1.2 µM -5% | [11]; at 3.7 µM -4% | [11]; at 11.0 µM 0% | [11]; at 33.0 µM 8%
